Only some compounds are listed: those with a hit (about 8.1% of all), similar ones and a draw of the others.
Sfp PPTase inh = inhibitors of Bacillus subtilis Sfp phosphopantetheinyl transferase. Q9F4F7. Biochemical Sfp PPTase activity, qHTS. Potency, µM, for inactives: largest response in the series, negative = inhibition, actives largely listed as inhibitors. 3.5% of 310,000 active;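 also: the enzyme is Sfp with the accession as filed and its product quenches rhodamine fluorescence; 0% = enzyme reaction without inhibitor and -100% = no enzyme wells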
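With Hepes-Na pH 7.6 buffer containing 10 mM MgCl2, Sfp (15 nM) modified BHQ-2-YbbR (12.5 uM) using rhodamine-CoA (5 uM). Two reads 30 minutes apart at 525/598 nm yielded each well's rate.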
Epigenetic reg = regulators of epigenetic silencing causing reporter derepression in mouse cells | Potency, µM (top dose mostly 53.9 µM), inactives show at the top dose GFP activation, most hits filed as activators | 0.2% of 280,000 active | murine LDR cells, GFP reporter derepression, 30 h; also: % of control where 0% means no effect; nearly all actives have a fitted effect of over 60% in size
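Murine LDR cells carrying a silenced, genomically integrated CMV-driven GFP reporter were exposed to compound for 30 hours at 37 C. After PBS washes, GFP-positive cells (20–120 um objects) were counted by laser-scanning microplate cytometry.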
VP16 counter = inhibits Gal4-VP16 luciferase reporter, ROR gamma counter-screen; 3.5% of 310,000 active; Drosophila S2 Gal4-VP16 UAS-luciferase, luminescence, 20 h; AID 2546; Potency, µM (top dose mostly 53.6 µM), for inactives: at the top dose activity, negative = inhibition, hits mostly inhibitors;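 also: Gal4-VP16 expression switched on by copper sulfate through the metallothionein promoter; % is scaled to controls: 0 for no effect and ±100 for the full control effect; nearly all actives have a fitted effect of over 50% in size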
ClpP mod = qHTS Assay for Activators of ClpP; purified B. subtilis ClpP, FRET peptide cleavage, 20 min; Potency, µM (doses to about 57.5 µM), without a hit: top-dose activity change, negative = active; 1.9% of 340,000 active; AID 651965, 2013; active = well fitted falling curve with a large enough effect; inconclusive = small, poorly fitted or top-dose-only effect; inactive = no such curve, though single readings can be large or run the other way; also: the source files actives as falling curves though it sought activators and does not explain the sign; nearly all actives have a fitted effect of over 65% in size
Target sequence (P80244 whole entry, looked up): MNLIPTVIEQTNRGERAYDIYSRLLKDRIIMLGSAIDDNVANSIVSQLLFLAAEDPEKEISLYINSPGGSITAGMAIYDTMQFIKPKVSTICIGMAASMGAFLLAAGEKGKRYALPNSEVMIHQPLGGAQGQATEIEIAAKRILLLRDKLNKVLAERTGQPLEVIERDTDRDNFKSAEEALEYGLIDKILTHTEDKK
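FRET quenching reversal measured ClpP activation: 10 microg/mL B. subtilis ClpP at pH 8 with the FRET-FV decapeptide, read at 430 nm after 320 nm excitation. The 20-min minus 0-min signal was scaled between DMSO/no-enzyme wells and ADEP (5.8 microM final).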
RORg inh = ROR gamma (mouse) transcription inhibition; Drosophila S2 Gal4-RORgamma UAS-luciferase reporter, 20 h; Potency, µM (highest dose often 53.6 µM), for inactives: at the top dose activity change, negative = inhibition, hits mostly inhibitors; 5.4% of 310,000 active; P51450; also: % is scaled to controls: 0 for no effect and ±100 for the full control effect; nearly all actives have a fitted effect of over 60% in size
Target sequence (P51450 whole entry, looked up, the tested form may be a part): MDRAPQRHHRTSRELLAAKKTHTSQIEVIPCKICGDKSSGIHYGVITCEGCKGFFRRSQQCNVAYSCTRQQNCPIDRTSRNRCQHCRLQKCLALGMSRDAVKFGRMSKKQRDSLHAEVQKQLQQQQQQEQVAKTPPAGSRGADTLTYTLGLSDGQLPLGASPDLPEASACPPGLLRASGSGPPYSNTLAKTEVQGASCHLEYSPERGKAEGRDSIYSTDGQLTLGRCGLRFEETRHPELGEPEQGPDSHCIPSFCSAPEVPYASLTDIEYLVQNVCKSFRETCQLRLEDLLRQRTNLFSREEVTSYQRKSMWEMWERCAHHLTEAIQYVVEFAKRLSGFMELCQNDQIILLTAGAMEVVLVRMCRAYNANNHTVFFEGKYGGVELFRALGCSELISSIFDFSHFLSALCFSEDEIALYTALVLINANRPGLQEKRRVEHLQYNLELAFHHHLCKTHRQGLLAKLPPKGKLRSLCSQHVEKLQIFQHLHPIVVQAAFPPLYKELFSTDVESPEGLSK
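In this cell-based reporter format, copper sulfate (700 uM final) drives Gal4–ROR gamma fusion expression from a metallothionein promoter in Drosophila Schneider cells; compounds preincubated 1 hr, reporter read after 20 hr at ambient temperature.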
PINK1 expr mod = PINK1 expression modulation; PINK1 immunofluorescence, high-content cytometry, 24 h; Potency, µM (doses to about 76.6 µM), inactives show top-dose activation (PINK1 increase), actives largely listed as activators; 0.2% of 410,000 active; active = well fitted activation curve with a large enough effect; inconclusive = small, poorly fitted or top-dose-only effect; cell line not stated here; also: % of control where 0% means no effect; nearly all actives have a fitted effect of over 65% in size
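Stable cell line treated 24 h with compounds at 5 concentrations (CCCP controls), then fixed and immunostained for PINK1 plus nuclear and cell stains; PINK1 immunofluorescence quantified by laser-scanning microplate cytometry.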
The depositor's hits bear a star; ? = inconclusive; / = not tested or not shown; [ ] = remark or other dose. Unless noted, calls follow the shape of the dose curve; as a rule, active = well fitted curve in the direction sought with a large enough effect; inconclusive = small, poorly fitted or top-dose-only effect, or another doubt; inactive = no such curve, though single readings can be large; an effect the other way counts as inactive or inconclusive. Potency is read from the fitted curve at half-maximal effect.

SMILES | Sfp PPTase inh | Epigenetic reg | VP16 counter | ClpP mod | RORg inh | PINK1 expr mod
COc1ccc(C(=O)/C=C/N(C)C)cc1OC | 10% | 0% | 1% | 0% | 12% | -1%
COC(=O)c1c(NC(=O)CCC(=O)O)sc(Cc2ccccc2)c1C | 7% | -2% | 3% | -10% | 0% | -1%
COc1ccc(CC(=O)N2CCN(c3ccccn3)CC2)cc1OC | 11% | -1% | 2% | 22µM* | 11% | -2%
O=C(CCl)c1ccc2c(c1)CCCC2 | / | / | / | 0% | / | 1%
CCN(CC)C(=O)C1CCCN(C/C(C)=C/c2ccccc2)C1 (stereo not drawn) | 79µM* | -1% | 3% | -1% | -24% | 6%[38.3 µM]
CCOC(=O)N1CCC(NC(=O)c2ccc3c(c2)N(Cc2ccc(Cl)cc2)C(=O)c2ccccc2S3(=O)=O)CC1 | / | 0% | / | -4% | / | 3%
OCc1cnc(SCc2cccc(F)c2)n1Cc1ccc(F)cc1 | / | -2% | / | -9% | / | -4%
O=C(CSc1nccn1C1CCCC1)Nc1ccccc1 | / | 2% | / | 0% | / | 1%
Cc1cc(C(F)(F)F)nn1Cc1n[nH]c(=S)n1Cc1ccccc1 | 8% | 0% | 6.3µM* | 1% | ? | /
CCC1=NN(C(=O)Cc2ccccc2)C(O)(c2ccncc2)C1 (stereo not drawn) | -10% | -1% | ? | 1% | 0% | 0%
CCCn1nnc(NC(=S)NC(=O)Cc2ccccc2)n1 | -14% | -3% | 1% | -1% | 0.25µM* | 0%
CCOC(=O)c1c(N)n(-c2ccc(C)c(C)c2)c2nc3ccccc3nc12 | / | 1% | / | 4% | / | -1%
Nc1ccccc1C#CC(=O)c1ccccc1 | -3% | / | 7.1µM* | -1% | 7.1µM* | 1%
S=C(NCCc1ccccc1)Nc1ccccc1Cl | 13% | 8% | 10µM* | -1% | 5.6µM* | 4%
CCN1c2ccccc2N(C)C1(C)c1ccccc1 (stereo not drawn) | 32µM* | 0% | ? | -1% | -94% | ?
CCCn1c(=S)[nH]c2cc(C(=O)N3CCc4ccccc43)ccc2c1=O | 10% | -1% | 3.5µM* | -1% | 2.8µM* | -4%
COC[C@H]1CCCN1c1ccc2c(c1)O[C@@H](COCc1ccccc1)CN([C@H](C)c1ccccc1)S2(=O)=O | / | / | / | 5.6µM* | / | 0%
CC(C)(C)C1CCC(=NNc2nc3ccccc3[nH]2)CC1 (stereo not drawn) | -9% | -3% | 7% | / | 18µM* | 9%
O=C(CC(=O)Nc1ccccc1C(F)(F)F)Nc1ccccc1C(F)(F)F | 10% | / | -6% | 1% | 12% | 0%
CCOC(=O)c1cc(-c2ccccc2)n(CCCC(=O)Nc2cccc(Cl)c2C)c1C | / | -1% | / | 3% | / | 8%
Cc1cc(O)c(C(C[N+](=O)[O-])c2ccc(Cl)cc2Cl)c(=O)o1 (stereo not drawn) | ? | -4% | ? | -2% | 16µM* | 4%[38.3 µM]
Cc1ccccc1Nc1nc(-c2sc(NC(=O)c3cccc(Cl)c3)nc2C)cs1 | -7% | 0% | ? | / | 13µM* | /
CCOC(=O)C1=C(C)c2ccccc2N(C(=O)OC)C1(C)C(=O)OCC (stereo not drawn) | 3.5µM* | ? | -9% | -1% | ? | 1%
Oc1ccc(/C=N/Nc2cc(N3CCCC3)nc(N3CCCC3)n2)cc1 | 1% | ? | -26% | -23% | 3% | 1%[38.3 µM]
Fc1cccc(NC(=S)NCCCN2CCOCC2)c1 | 12% | -1% | 9% | -1% | -1% | 0%
SMILES | Sfp PPTase inh | Epigenetic reg | VP16 counter | ClpP mod | RORg inh | PINK1 expr mod
N#Cc1c(SCc2c(Cl)cccc2Cl)nc(N)[nH]c1=S | / | / | / | 0% | / | 1%
COc1ccc(/C=C/C(=O)c2ccoc2)cc1 | 8% | 0% | 4% | -18% | 9% | 5%
CCc1ccc(-c2nc(CS(=O)CC(=O)NC3CCCCCC3)c(C)o2)cc1 (stereo not drawn) | 50µM* | / | -1% | -6% | -1% | -2%
CCOC(=O)c1cc(S(=O)(=O)N2CCN(c3ccccc3OC)CC2)[nH]n1 | / | -2% | / | 0% | / | 1%
O=S1(=O)N=C(N/N=C/c2ccc(Br)o2)c2ccccc21 | 1% | 0% | 14µM* | / | 6.3µM* | -2%
CCOC(=O)c1nn(-c2ccc(Cl)cc2)c2nnc(Cc3ccc(C)cc3)c(=O)n12 | 49% | 3% | 22µM* | 1% | -12% | ?
O=C1[C@@H]2C(c3cccnc3)=NO[C@@H]2C(=O)N1c1ccc2ccccc2c1 | 50µM* | -5% | -11% | / | -6% | 0%
Cc1ccc(N2C(=O)c3cccc4c([N+](=O)[O-])ccc(c34)C2=O)c2cccnc12 | -21% | ? | -11% | 0% | 25% | 14%
CCCCNC(=O)C1CCC(Cn2c(=O)c3sccc3n(Cc3ccccc3)c2=O)CC1 (stereo not drawn) | / | 1% | / | 1% | / | -1%
COc1ccc(NC(=O)c2cc(-c3ccncc3)nc3ccc(Br)cc23)cc1OC | ? | / | 20µM* | 0% | ? | 1%
Cc1ccc(-c2nc(N)sc2-c2ccccc2)cc1C | -24% | 0% | 10µM* | -10% | 7.9µM* | 0%
CC1=CC(=O)C(C(C)C)=CC1=NC(=O)c1ccc(C)cc1 | 10µM* | 0% | -9% | 1% | -14% | 2%
O=C(NC(=S)Nc1ccc2[nH]c(=O)[nH]c2c1)c1ccccc1F | 4% | / | -3% | 3% | -3% | 4%
Cc1csc2ncnc(NC3CCN(Cc4ccccc4)CC3)c12 | 3% | 1% | 2.8µM* | / | 2.5µM* | -2%
COc1cc(CCNC(=O)c2ccc3c(c2)c(C)c(C)n3Cc2cccc(C)c2)cc(OC)c1OC | / | 5% | / | -17% | / | 0%
CCOC(=O)C1(CCOc2ccccc2)CCN(Cc2ccncc2)CC1 | 45µM* | 1% | 2% | / | 19% | 0%
Nc1ccc(S(=O)(=O)N2CCCC2C(=O)O)cc1 (stereo not drawn) | 79µM* | 4% | -10% | 0% | 4% | 1%
Cc1ccccc1C(=O)OCc1cc(=O)n2nc(C3CCCCC3)sc2n1 | / | 0% | / | -8% | / | 1%
CC1=NN(C(=O)CSCc2ccccc2)C(O)(c2ccc(Cl)cc2)C1 (stereo not drawn) | 10% | 0% | ? | 1% | 10µM* | 3%
Cc1nc2c(-c3ccccc3)c(C)nn2c(C)c1CCC(=O)Nc1ccccc1F | / | 0% | / | 8% | / | 0%
COc1ccc(NC(=O)c2nc[nH]c2C(=O)N[C@@H](C)C(=O)OC(C)(C)C)cc1 | 8% | 0% | ? | -3% | 11µM* | 2%
CC1CCN(c2nc(-c3ccco3)c3c(c2C#N)CC(C)(C)OC3)CC1 | 14µM* | -1% | -83% | 4% | ? | 4%

Screens deposited in PubChem BioAssay by National Center for Advancing Translational Sciences (NCATS).
